Screens as filed in PubChem.
Compounds with a hit are over-represented: about 6.2% of the library has one in this group of screens.
FMDV antiviral = blocks foot and mouth disease virus; FMDV antiviral cell-based qHTS; Potency, µM (series often up to 57.9 µM), without a hit: top-dose activity change, negative = inhibition, most hits filed as inhibitors; 410,000 compounds, 1.2% hits; AID 1159524; calls by dose curve; tested in HEK293T cells; further: read-out not given here; potency means the concentration at half of the fitted maximal effect; nearly all actives have a fitted effect of over 45% in size
Marburg entry inh = blocks Marburg virus binding to or entry into cells; Marburg virus pseudotyped entry inhibition, cell reporter; 300,000 compounds, 1.8% hits; Potency, µM (titrated, usually from 37.8 µM), inactives show at the highest dose activity change, negative = inhibition, actives largely listed as inhibitors; calls by dose curve; tested in HEK293 cells; further: potency means the concentration at half of the fitted maximal effect
HCMV antiviral = inhibitors of human cytomegalovirus. AID 1259415. HFF cells, HCMV-luciferase reporter, 72 h; stronger effect = lower value. activity change, negative = inhibition, % at 57.5 µM. 410,000 compounds, 4.5% hits; in the data active means activity change below about -60%; inconclusive means no clear call, values can overlap the other calls; inactive means above about -39%
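Two compound doses tested in HFFs infected with HCMV-luciferase, MOI 1 PFU/cell, 72 h at 37C. Lysate luminescence read with OneGlo; data normalized against buffer-only and 10uM Salinomycin inhibitor controls.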
Lassa entry inh = blocks Lassa virus binding to or entry into cells. Lassa virus pseudotype entry inhibition, cell reporter. Potency, µM (titrated, usually from 37.9 µM), inactives show at the highest dose activity change, negative = inhibition, usual class: inhibitors. 300,000 compounds, 1.2% hits; calls by dose curve; tested in HEK293 cells; further: potency means the concentration at half of the fitted maximal effect; nearly all actives have a fitted effect of over 50% in size
Numbers without * were called inactive; ? = inconclusive; · = not tested or not shown; ! = repeats disagree; [ ] = dose if it differs, or a comment. On the % scale 0 is the no-effect control and ±100 the full control effect.

SMILES | FMDV antiviral | Marburg entry inh | HCMV antiviral | Lassa entry inh
C[C@@H]1O[C@@H](O[C@H]2C[C@@H](O)[C@]3(CO)[C@@H]4C(CC[C@]3(O)C2)[C@@]2(O)CC[C@H](C3=CC(=O)OC3)[C@@]2(C)C[C@H]4O)[C@H](O)[C@H](O)[C@H]1O (stereo not given in full) | ? | 0.0316µM* | · | ·
C=CCN1C(=O)NC(c2ccccc2)(C(F)(F)F)S/C1=C(\C#N)c1nnc(N2CCOCC2)n1-c1ccccc1 (stereo not given) | 31.6µM* | -27.6% | -24.8 | -29.3%
Cc1cccc(C#CC2=CC(=O)CC(C)(C)C2)c1 | 17.4% | · | -99.5* | ·
Cc1ccc(C#C[C@@H]2C=C[C@H](Oc3ccc4c(c3)OCO4)[C@@H](CO)O2)c(C)c1 | · | 11.5%[14.2 µM] | · | ·
Cc1nonc1NC(=O)CSc1nc2ccccc2[nH]1 | -0.5% | 8.5% | -3.9 | ?
NC(=S)N/N=C/c1ccccc1 | -8.8% | 3.3% | -36.4 | 5.7%
O=C(COc1ccc(Cl)cc1Cl)N/N=C/c1ccc(OC2OC(CO)C(O)C(O)C2O)cc1 (stereo not given) | 12.7% | · | -79.4* | ·
CC1=Nc2cc(C(=O)NCc3ccco3)ccc2Sc2ccc(C)cc21 | 7.4% | -41.2% | -92.2* | ?
O=C(NCCc1ccc(Cl)cc1)c1ccc2c(c1)N(Cc1ccc(F)cc1Cl)C(=O)CS2 | -23.5% | -27.8%[46.1 µM] | -63.6* | ?
CCCCCCCCN1C(=O)[C@@H](CC(=O)N2CCN(C(=O)C3CC3)CC2)C[C@@]2(C(=O)OC)C1=C[C@H](C1CCCC1)O[C@@H]2C | · | · | 67.3 | ·
Cc1cccc(C(=O)Nc2cc3c(cc2C)n(C)c(=O)n3C)c1 | -7.1% | · | -15.8 | -11.6%[46.1 µM]
CCCCOc1ccc(Cl)cc1CSc1n[nH]c(C)n1 | ? | 0.206µM* | -1.6 | -26.2%
COc1ccc(NC(=O)C2Cc3c(-c4ccco4)ccnc3O2)cc1OC (stereo not given) | ? | · | -73.4* | ·
CCOc1ccc2nc(NC(=O)c3ccc(OCC4CCCO4)cc3)sc2c1 (stereo not given) | 17.8µM* | -29.9%[46.1 µM] | ? | -14.1%
NS(=O)(=O)c1ccc(CCNC(=O)CSc2ccc(Cl)cc2Cl)cc1 | -15.6% | -1.3%[46.1 µM] | ? | -14.7%
CCOC(=O)[C@]12Cc3ccccc3[C@H]1N(CCC(=O)OC)C(=O)c1cc(OC)ccc12 | 28.2µM* | · | -99.4* | ·
CCOc1ccc(-c2nonc2NC(=O)COc2ccccc2)cc1 | 24.9% | · | -7.9 | 4.4%[46.1 µM]
Cc1ccc(CC(=O)Nc2ccc(Cl)cn2)cc1 | 50.1% | · | -39.8 | ·
CC1Sc2ccc(S(=O)(=O)N3CCC(C(=O)Nc4ccc(Cl)cc4)CC3)cc2NC1=O (stereo not given) | 14.1µM* | · | -71.1* | ·
CCOC(=O)C1=C(CSc2nc3ccccc3s2)NC(=O)NC1c1ccc(OC)cc1 (stereo not given) | · | ? | -60.0* | ?
COc1ccc(S(=O)(=O)Nc2ccc3c(c2)C(=O)N([C@H](C)CO)C[C@H](C)[C@H](CN(C)C(=O)Nc2ccc(F)cc2)OCCCC[C@@H](C)O3)cc1 | · | · | -23.9 | ·
O=C(Nc1ccc2c(c1)OCCO2)c1ccc(Br)c(S(=O)(=O)N2CCOCC2)c1 | 17.8µM* | ? | -36.7 | ?
COc1ccc(C(=O)Nc2cccc3c2CCCC3)cc1OC | 9.3% | · | 31.5 | ·
O=C(N/N=C/c1ccc(C(F)(F)F)cc1)c1ccc(O)cc1 | 6.3% | ? | ? | ?
CN1CCN(CC(O)COC(c2ccc(Cl)cc2)c2ccc(Cl)cc2)CC1 (stereo not given) | -19.0% | · | -80.4* | ·
SMILES | FMDV antiviral | Marburg entry inh | HCMV antiviral | Lassa entry inh
CCCCCc1c(CC)ncn1CCc1ccccc1OC | 39.8µM* | · | -110.2* | ·
Cc1ccc(N(C(=O)CNC(=O)c2ccco2)C(C(=O)NC2CCCC2)c2ccncc2)cc1F (stereo not given) | -13.3% | 4.3%[46.1 µM] | 17.9 | 0.4%
Cc1ccc(C)c2sc(N3CCN(C(=O)c4ccc([N+](=O)[O-])o4)CC3)nc12 | ? | 12.6µM* | -7.2 | ?
CCCOc1ccccc1C1CC(=O)Nc2cc3c(cc21)OCCO3 (stereo not given) | 22.4µM* | 2.82µM* | · | ?
O=c1oc2ccccc2cc1-c1nc(-c2cccc(Cl)c2)cs1 | -30.6% | · | 12.6 | 7.6%[46.1 µM]
Cc1cccn2c(=O)c(/C=C(\C#N)C(=O)NC3CCS(=O)(=O)C3)c(Oc3ccc(F)cc3)nc12 (stereo not given) | 28.2µM* | ? | 15.2 | -1.2%[46.1 µM]
Cc1nc2cc(NC(=O)[C@@H]3C[C@@H](Sc4ccccn4)CN3Cc3ccc(F)cc3F)ccc2s1 | -4.8% | · | · | ·
CCc1nn(CCCC(=O)NCc2ccc(OC(C)C)cc2)c(=O)c2cc3occc3n12 | -31.5% | ? | ? | 18.0%[46.1 µM]
Cc1ccc(NC(=O)Cn2cc(S(=O)(=O)c3ccccc3)c(=O)c3cc4c(cc32)OCO4)cc1 | 6.3% | ? | -9.4 | ?
COc1ccccc1CNC(=O)C(Cc1ccccc1)NS(=O)(=O)c1ccc2c(c1)CCN2C(C)=O (stereo not given) | 5.1% | ? | 6.0 | -4.6%[46.1 µM]
CNc1nc2cnc(Nc3cccc(C(F)(F)F)c3)cc2n1Cc1ccc(OC)c(OC)c1 | · | · | 20.5 | ·
COc1ccc([C@H](CC(=O)O)NC(=O)OC(C)(C)C)cc1 | · | 6.5% | · | ·
OC(COC(c1ccc(Cl)cc1)c1ccc(Cl)cc1)CN1CCCC1 (stereo not given) | -16.4% | ? | 27.8 | ?
CN(C)c1ccc(CN(Cc2ccco2)C(=O)c2ccc(C(C)(C)C)cc2)cc1 | 5.8% | -0.6%[46.1 µM] | -4.9 | ?
O=C1[C@@H]2[C@H](ON(c3ccccc3)[C@H]2c2ccncc2)C(=O)N1c1ccc(Br)cc1 | · | -20.9% | · | ·
O=C1CN(C(=O)CSc2nc(-c3ccccc3)cs2)c2ccccc2N1 | ? | ? | -61.4* | ?
CCOc1ccc(Nc2ncnc3ccc([N+](=O)[O-])cc23)cc1 | ? | -13.3%[46.1 µM] | -68.9* | 1.6%
COc1ccc(N(CC(=O)Nc2cccnc2)S(C)(=O)=O)cc1 | 0.4% | -1.2%[46.1 µM] | 17.2 | 0.9%
Cc1cc(C)nc(NC(=S)Nc2cccc(F)c2)c1 | 25.6% | 2.7% | -7.4 | 0.5%
Cc1cccc(NC(=O)c2ccc(Cl)c(S(=O)(=O)N3CCCC3)c2)n1 | 10.1% | ? | -17.9 | 2.0%
CCOC(=O)[C@H]1[C@H]2COc3ccc(Cl)cc3[C@@H]2N2C(=O)CN(Cc3ccc(Cl)cc3)C(=O)[C@@]12C | ? | · | -99.4* | ·
COC(=O)c1nnn(CC(=O)Nc2cc(F)ccc2F)c1C(=O)OC | -11.6% | 4.5%[46.1 µM] | -109.0* | -0.9%[46.1 µM]
O=[N+]([O-])c1ccc(S(=O)(=O)N2CCN=C2SCc2cccnc2)cc1 | 0.0% | 1.6%[46.1 µM] | -72.8* | ?
Cc1ccc(CNS(=O)(=O)c2ccc3c(c2)n(C)c(=O)n3C)cc1 | -22.5% | ? | -66.0* | ?
CCOCCCNC(=O)c1ccc(-n2c(-c3ccccc3)cc3c2CCCC3)cc1 | -6.2% | · | -66.0* | ?
CCCCN1C(=O)/C(=C/C=C/c2ccco2)C(=O)NC1=S | -7.2% | 1.5%[46.1 µM] | 20.2 | 6.2%
COc1ccc(C(=O)N/N=C/c2ccc(OC)c(COc3ccc(F)cc3F)c2)cc1 | ? | ? | 33.5 | 2.24µM*
